Source: PubChem BioAssay (NCATS)
Unmarked numbers belong to inactive results. Inconclusive results are not listed. A call without a number means that no potency is given here. The source made the active and inactive calls. Unless noted, calls follow the shape of the dose curve; as a rule, active = well fitted curve in the direction sought with a large enough effect; inconclusive = small, poorly fitted or top-dose-only effect, or another doubt; inactive = no such curve, though single readings can be large; an effect the other way counts as inactive or inconclusive.

Key:
[1] = molecular target: Lysosomal acid glucosylceramidase (Homo sapiens) (UniProt P04062); test: Glucocerebrosidase-p2 (AID 348; in the data active = potency below about 10 µM; also: potency is read from the fitted curve at half-maximal effect); conditions: purified GBA, blue fluorogenic substrate, 40 min
Lysosomal acid glucosylceramidase (Homo sapiens), sequence (P04062 whole entry, looked up): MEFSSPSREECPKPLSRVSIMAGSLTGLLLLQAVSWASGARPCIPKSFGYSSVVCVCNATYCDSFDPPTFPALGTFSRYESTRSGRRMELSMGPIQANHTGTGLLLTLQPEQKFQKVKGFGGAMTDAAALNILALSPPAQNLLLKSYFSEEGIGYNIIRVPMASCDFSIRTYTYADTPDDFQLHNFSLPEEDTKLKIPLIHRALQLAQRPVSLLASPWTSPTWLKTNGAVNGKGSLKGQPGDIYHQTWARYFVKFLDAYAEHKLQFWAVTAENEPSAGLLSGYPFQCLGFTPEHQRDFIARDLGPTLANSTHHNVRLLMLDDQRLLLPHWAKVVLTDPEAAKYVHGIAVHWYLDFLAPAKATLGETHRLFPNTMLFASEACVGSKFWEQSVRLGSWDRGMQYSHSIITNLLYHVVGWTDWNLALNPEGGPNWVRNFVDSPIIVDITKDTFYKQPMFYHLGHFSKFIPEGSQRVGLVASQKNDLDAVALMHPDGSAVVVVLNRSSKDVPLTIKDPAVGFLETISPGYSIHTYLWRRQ
Method in brief: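 Compounds titrated from 0.6 nM upwards against 0.2 nM enzyme in pH 5.9 citric acid/KH2PO4, taurocholate, tween-20; blue fluorogenic substrate 80 uM, 40 min room temperature, stopped and read Ex 365/Em 440 for AC50.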

[2] = AP1 Signaling Pathway (AID 357; active = well fitted curve in either direction with a large enough effect, not every such curve was filed as active;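 also: ME-180 reporter cells stimulated with EGF at its EC50 level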); conditions: ME-180 AP-1-bla reporter, EGF-induced, beta-lactamase ratio, 5 h; at 7.69 µM (top of the series) unless noted
Method in brief: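 Beta-lactamase reporter under AP-1 response element, ME-180 background. Stimulus: EC50 EGF. Compound exposure 5 h, 37 °C. Detection: CCF4, 2.5 h RT, 460/530 nm. Values: AC50 from titration.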

[3] = NFAT Signaling Pathway (AID 444; active = well fitted curve in either direction with a large enough effect, not every such curve was filed as active;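 also: carbachol stimulus at about its EC50 of 1 µM final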); conditions: Jurkat NFAT-bla M1, carbachol, beta-lactamase ratio, 5 h; at 7.69 µM (top of the series) unless noted
Method in brief: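 Jurkat cells carrying an NFAT-driven β-lactamase reporter and co-transfected muscarinic M1 receptor were treated with compound plus carbachol (1 uM final, an EC50 level) for 5 h at 37 °C. CCF4 loading followed for 1 h at RT; 460/530 nm ratio gave %activity.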

[4] = molecular target: Glucocorticoid receptor (Homo sapiens) (UniProt P04150); test: GR-GFP Redistribution (AID 450;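 active = compounds whose dose series gives a full or clear partial fitted curve of increased nuclear translocation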; also: potency is read from the fitted curve at half-maximal effect); conditions: U2OS GR-GFP nuclear translocation, laser cytometry, 2 h
Glucocorticoid receptor (Homo sapiens), sequence (P04150 whole entry, looked up, the tested form may be a part): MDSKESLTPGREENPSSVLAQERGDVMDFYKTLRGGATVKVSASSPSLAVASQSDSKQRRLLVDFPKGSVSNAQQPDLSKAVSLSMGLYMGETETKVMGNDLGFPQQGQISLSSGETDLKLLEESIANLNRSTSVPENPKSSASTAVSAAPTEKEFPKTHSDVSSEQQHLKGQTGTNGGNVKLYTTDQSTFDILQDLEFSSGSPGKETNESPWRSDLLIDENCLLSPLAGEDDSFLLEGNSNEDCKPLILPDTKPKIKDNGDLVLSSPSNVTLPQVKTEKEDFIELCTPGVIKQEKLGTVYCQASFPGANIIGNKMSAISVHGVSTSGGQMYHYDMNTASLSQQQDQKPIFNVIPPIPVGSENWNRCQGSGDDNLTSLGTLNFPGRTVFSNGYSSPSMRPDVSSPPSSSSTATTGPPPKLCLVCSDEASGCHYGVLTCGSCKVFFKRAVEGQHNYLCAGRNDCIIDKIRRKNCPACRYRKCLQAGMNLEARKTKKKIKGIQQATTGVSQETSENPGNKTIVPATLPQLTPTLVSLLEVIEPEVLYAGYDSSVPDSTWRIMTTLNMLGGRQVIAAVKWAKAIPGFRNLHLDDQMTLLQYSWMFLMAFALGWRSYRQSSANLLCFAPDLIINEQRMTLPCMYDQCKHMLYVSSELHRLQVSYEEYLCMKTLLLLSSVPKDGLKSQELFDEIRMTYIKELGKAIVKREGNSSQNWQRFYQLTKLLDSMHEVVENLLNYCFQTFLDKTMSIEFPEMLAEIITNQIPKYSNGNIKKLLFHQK

[5] = molecular target: Glucocorticoid receptor (Homo sapiens) (UniProt P04150); test: GR-EFC Redistribution (AID 451; calls by dose curve; also: potency is read from the fitted curve at half-maximal effect); conditions: CHO-K1 GR-EFC translocation, beta-gal luminescence, 2 h
Method in brief: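 CHO-K1 cells stably expressing nuclear-localized β-gal enzyme acceptor and GR fused C-terminally to the enzyme donor fragment; ligand-driven nuclear translocation restores β-gal by complementation. Compounds titrated up to 46 uM final, 2 h at 37 °C; luminescence read.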

[6] = molecular target: Mitogen-activated protein kinase 10 (Mus musculus) (UniProt Q61831); test: JNK3 AlphaScreen Assay (AID 530; active = well fitted curve in either direction with a large enough effect, not every such curve was filed as active;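 also: kinase came from lysate of stimulated human HepG2 cells; signal reports phosphorylation of biotinylated GST-cJun 1-79 at Ser73 with 10 µM ATP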); conditions: JNK3 lysate, c-Jun phosphorylation; series mostly up to 57.1 µM
Method in brief: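 Inhibitors reduce antibody binding to phosphorylated biotin-cJun, lowering AlphaScreen luminescence. Lysates from HepG2 cells pre-activated by IL-1beta plus TNF-alpha supplied JNK3; compounds were titrated.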

[7] = molecular target: 3',5'-cyclic-AMP phosphodiesterase 4B (Homo sapiens) (UniProt Q07343); test: qHTS Assay for Inhibitors of PDE-IV (AID 607; active = well fitted activation curve with a large enough effect in the main read-out, with a control signal flat, not every such curve was filed as active); conditions: HEK293 ACTOne CNG channel cells, membrane potential fluorescence; series mostly up to 22.9 µM
3',5'-cyclic-AMP phosphodiesterase 4B (Homo sapiens), sequence (Q07343 whole entry, looked up): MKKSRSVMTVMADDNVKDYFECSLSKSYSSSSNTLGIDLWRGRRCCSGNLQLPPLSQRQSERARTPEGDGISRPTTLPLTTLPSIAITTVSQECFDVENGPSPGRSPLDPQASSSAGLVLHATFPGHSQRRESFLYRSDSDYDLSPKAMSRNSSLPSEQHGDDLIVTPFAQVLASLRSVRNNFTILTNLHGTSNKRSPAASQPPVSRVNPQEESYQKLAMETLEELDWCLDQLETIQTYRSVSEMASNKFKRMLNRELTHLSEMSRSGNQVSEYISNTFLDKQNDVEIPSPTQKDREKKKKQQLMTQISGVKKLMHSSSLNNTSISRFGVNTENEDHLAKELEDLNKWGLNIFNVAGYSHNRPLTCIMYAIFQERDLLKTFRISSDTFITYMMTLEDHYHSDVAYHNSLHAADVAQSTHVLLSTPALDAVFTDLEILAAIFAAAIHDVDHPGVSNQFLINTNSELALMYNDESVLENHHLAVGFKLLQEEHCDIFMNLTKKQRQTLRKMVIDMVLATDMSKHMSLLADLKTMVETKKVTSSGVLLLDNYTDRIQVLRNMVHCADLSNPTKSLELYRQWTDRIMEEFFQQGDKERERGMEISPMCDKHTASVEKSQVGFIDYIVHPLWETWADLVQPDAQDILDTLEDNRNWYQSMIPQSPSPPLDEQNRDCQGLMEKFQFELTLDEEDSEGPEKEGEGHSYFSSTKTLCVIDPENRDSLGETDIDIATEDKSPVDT
Method in brief: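 Cell-based read-out of cAMP via a modified cyclic nucleotide-gated channel and membrane potential dye (535/590 nm) in HEK293 cells expressing PDE4 endogenously. Compounds tested up to 22.9 uM final; 100 uM RO 20-1724 reference.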

[8] = molecular target: Dual specificity protein kinase CLK4 (Homo sapiens) (UniProt Q9HAZ1); test: qHTS Assay for Inhibitors of CDC-like Kinase 4 (Kinase-Glo Assay) (AID 1770); conditions: recombinant Clk4, Kinase-Glo ATP depletion luminescence; series mostly up to 66.7 µM; also: nearly all actives have a fitted effect of over 65% in size; also: potency is read from the fitted curve at half-maximal effect
Dual specificity protein kinase CLK4 (Homo sapiens), sequence (Q9HAZ1 whole entry, looked up): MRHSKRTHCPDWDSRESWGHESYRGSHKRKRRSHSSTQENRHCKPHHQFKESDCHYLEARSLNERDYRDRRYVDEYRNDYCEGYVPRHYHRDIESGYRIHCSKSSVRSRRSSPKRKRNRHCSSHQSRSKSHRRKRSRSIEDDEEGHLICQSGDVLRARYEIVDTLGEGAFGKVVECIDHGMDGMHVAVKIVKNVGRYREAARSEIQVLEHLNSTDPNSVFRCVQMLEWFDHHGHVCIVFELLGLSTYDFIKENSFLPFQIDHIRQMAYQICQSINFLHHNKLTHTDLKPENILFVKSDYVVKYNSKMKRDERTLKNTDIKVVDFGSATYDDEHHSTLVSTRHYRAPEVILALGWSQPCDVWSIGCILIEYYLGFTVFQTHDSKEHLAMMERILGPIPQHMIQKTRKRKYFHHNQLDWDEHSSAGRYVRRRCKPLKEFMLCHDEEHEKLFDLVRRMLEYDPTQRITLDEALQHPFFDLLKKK
Method in brief: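 Clk4 25 nM, RS peptide 100 uM, ATP 1 uM, pH 7.5 Tris, 10 mM MgCl2, 2.5 mM DTT; 4.5 h RT; ATP depletion read by Kinase-Glo luminescence.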

[9] = molecular target: Dual specificity protein kinase CLK4 (Homo sapiens) (UniProt Q9HAZ1); test: qHTS Assay for Inhibitors of CDC-like Kinase 4 (ADP-Glo Assay) (AID 1771); conditions: recombinant CLK4, ADP-Glo luminescence; series mostly up to 80 µM; also: nearly all actives have a fitted effect of over 70% in size; also: potency is read from the fitted curve at half-maximal effect
Method in brief: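 25 nM Clk4 with 100 uM RS repeat peptide and 1 uM ATP (final) in buffer with 2 mM MgCl2, 0.5 mM EGTA, 2.5 mM DTT, 0.01% Triton X-100; 1 h at room temperature; ADP-Glo luminescence for ADP formed.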

[10] = molecular target: Dual specificity protein kinase CLK4 (Homo sapiens) (UniProt Q9HAZ1); test: qHTS Assay for Inhibitors of CDC-like Kinase 4 (ADP-FP Assay) (AID 1795); conditions: Transcreener ADP fluorescence polarization; series mostly up to 50 µM; also: nearly all actives have a fitted effect of over 60% in size; also: potency is read from the fitted curve at half-maximal effect;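 as to activity change, negative = inhibition: recombinant human CLK4 phosphorylating RS repeat peptide at 1 µM ATP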
Method in brief: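 Kinase activity was followed as ADP output, converted from fluorescence polarization with a calibration curve. Reactions ran one hour at low ATP (1 uM) with RS peptide substrate.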

[11] = molecular target: Ubiquitin carboxyl-terminal hydrolase 1 (Homo sapiens) (UniProt O94782); test: Inhibitors of USP1/UAF1: Pilot qHTS (AID 504865); conditions: purified USP1/UAF1, Ub-rhodamine cleavage fluorescence; series mostly up to 54.9 µM;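 also: rhodamine fluorescence freed from ubiquitin-rhodamine substrate followed over time; top concentration of the series differs between compounds; nearly all actives have a fitted effect of over 35% in size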
Ubiquitin carboxyl-terminal hydrolase 1 (Homo sapiens), sequence (O94782 whole entry, looked up): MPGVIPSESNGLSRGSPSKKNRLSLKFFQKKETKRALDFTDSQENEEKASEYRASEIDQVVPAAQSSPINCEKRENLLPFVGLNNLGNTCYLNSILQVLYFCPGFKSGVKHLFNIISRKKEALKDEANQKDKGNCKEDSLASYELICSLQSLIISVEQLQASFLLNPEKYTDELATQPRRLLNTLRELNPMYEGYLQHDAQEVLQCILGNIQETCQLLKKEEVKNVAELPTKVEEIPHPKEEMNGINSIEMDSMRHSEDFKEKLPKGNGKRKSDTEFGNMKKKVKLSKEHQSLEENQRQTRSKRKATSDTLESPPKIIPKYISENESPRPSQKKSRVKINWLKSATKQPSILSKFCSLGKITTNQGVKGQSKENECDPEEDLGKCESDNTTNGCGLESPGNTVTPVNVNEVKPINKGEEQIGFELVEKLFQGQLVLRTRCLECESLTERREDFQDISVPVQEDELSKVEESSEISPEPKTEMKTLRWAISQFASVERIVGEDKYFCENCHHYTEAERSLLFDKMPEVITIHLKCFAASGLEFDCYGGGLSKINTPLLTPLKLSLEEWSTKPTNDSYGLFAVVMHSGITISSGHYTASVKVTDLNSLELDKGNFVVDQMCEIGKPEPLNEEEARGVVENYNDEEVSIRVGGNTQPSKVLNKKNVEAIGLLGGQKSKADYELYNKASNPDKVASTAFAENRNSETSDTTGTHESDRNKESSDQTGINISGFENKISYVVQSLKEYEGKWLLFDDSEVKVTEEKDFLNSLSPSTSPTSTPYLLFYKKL
Method in brief: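 Enzyme-free wells gave the negative control, while test wells held 1nM USP1/UAF1 preincubated with compound for 15 min at room temperature. Ub-Rho at 150nM final started the reaction, and fluorescence at 480/540 nm was recorded kinetically.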

[12] = Primary qHTS for small molecule stabilizers of the endoplasmic reticulum resident proteome: Secreted ER Calcium Modulated Protein (SERCaMP) assay (AID 1508630); conditions: SH-SY5Y GLuc-SERCaMP (Gaussia luciferase released on ER calcium loss) secretion, thapsigargin, luminescence; series mostly up to 38.4 µM
Method in brief: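 GLuc-SERCaMP-expressing SH-SY5Y cells, pretreated 16 h with compound, are challenged with thapsigargin to empty ER calcium stores; after 4 h, coelenterazine is added directly to the medium and luminescence is imaged.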

[13] = molecular target: Cytochrome P450 1A2 (Homo sapiens) (UniProt P05177); test: p450-cyp1a2 (AID 410; calls by dose curve; also: potency is read from the fitted curve at half-maximal effect); conditions: recombinant CYP1A2, luciferin-ME demethylation, luminescence; series mostly up to 57 µM
Cytochrome P450 1A2 (Homo sapiens), sequence (P05177 whole entry, looked up): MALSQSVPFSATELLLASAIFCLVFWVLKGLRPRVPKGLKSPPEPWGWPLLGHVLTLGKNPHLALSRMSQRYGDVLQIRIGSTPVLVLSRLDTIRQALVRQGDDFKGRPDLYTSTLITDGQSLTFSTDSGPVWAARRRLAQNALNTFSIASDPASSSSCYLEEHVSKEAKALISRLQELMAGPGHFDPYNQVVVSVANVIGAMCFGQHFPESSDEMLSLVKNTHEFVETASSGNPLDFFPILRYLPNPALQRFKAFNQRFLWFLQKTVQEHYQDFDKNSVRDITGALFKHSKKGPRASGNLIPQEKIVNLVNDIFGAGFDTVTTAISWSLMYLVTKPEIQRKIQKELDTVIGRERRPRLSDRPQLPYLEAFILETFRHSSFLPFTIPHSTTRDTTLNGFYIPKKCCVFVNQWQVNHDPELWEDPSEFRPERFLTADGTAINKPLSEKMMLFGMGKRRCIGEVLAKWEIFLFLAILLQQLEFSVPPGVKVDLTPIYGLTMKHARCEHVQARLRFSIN
Method in brief: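 20nM CYP1A2 with 100uM Luciferin-ME (at Km) in 100mM KPO4; compound preincubated 10 min, NADPH regeneration added, 60 min at room temperature. Luciferin quantified by luminescence after detection reagent; normalized to 57 uM furafylline.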

[14] = Stat Signaling Pathway (AID 446; active = well fitted curve in either direction with a large enough effect, not every such curve was filed as active;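 also: ME-180 cervical cancer cells given 40 pM IL-6 alongside compound; SIE-controlled beta-lactamase reporter measured as 460/530 nm FRET emission ratio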); conditions: ME-180 SIE beta-lactamase reporter, IL-6 stimulated, 5 h; at 7.69 µM (top of the series) unless noted
Method in brief: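 Reporter line: ME-180 cervical carcinoma, SIE-beta-lactamase. Treatment: compound with 40 pM IL-6, 5 hrs, 37 C, in low-serum OPTI-MEM with 10 mM HEPES pH 7.3. Detection: 460/530 nm fluorescence.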

[15] = molecular target: Cytochrome P450 3A4 (Homo sapiens) (UniProt P08684); test: qHTS Assay for Inhibitors and Substrates of Cytochrome P450 3A4 (AID 884); conditions: recombinant CYP3A4, Luciferin-PPXE luminescence; series mostly up to 57.1 µM; also: potency is read from the fitted curve at half-maximal effect; nearly all actives have a fitted effect of over 50% in size
Cytochrome P450 3A4 (Homo sapiens), sequence (P08684 whole entry, looked up): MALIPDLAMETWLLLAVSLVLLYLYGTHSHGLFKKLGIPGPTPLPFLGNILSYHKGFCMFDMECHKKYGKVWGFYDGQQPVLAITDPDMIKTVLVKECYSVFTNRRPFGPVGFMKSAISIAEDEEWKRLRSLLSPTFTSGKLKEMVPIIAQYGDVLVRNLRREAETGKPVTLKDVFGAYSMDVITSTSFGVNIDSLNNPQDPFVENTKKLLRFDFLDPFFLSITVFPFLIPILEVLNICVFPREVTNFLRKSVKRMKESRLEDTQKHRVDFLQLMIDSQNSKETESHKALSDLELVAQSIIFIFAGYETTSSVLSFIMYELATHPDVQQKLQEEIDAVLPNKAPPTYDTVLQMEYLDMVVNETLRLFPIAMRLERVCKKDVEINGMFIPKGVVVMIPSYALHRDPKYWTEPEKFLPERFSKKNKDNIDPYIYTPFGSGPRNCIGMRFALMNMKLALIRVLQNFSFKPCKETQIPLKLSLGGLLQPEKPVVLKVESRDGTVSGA
Method in brief: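 20 nM human CYP3A4 with 25 uM Luciferin-PPXE (at KM) in 200 mM KPO4, preincubated 10 min with compound; NADPH regeneration started a 60 min RT reaction. Luciferin detected by luminescence, normalized to 57 uM ketoconazole as full inhibition.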

[16] = molecular target: Cytochrome P450 3A4 (Homo sapiens) (UniProt P08684); test: qHTS Assay for Activators of Cytochrome P450 3A4 (AID 885); conditions: recombinant CYP3A4, Luciferin-PPXE luminescence, 60 min; series mostly up to 57.1 µM; also: nearly all actives have a fitted effect of over 65% in size
Method in brief: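 Signal was normalized against complete inhibition by 57 uM ketoconazole. The reaction used 20nM CYP3A4 with 25uM Luciferin-PPXE, 10-min compound preincubation and a 60-min NADPH-supported step at RT.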

[17] = molecular target: Cytochrome P450 2C9 (Homo sapiens) (UniProt P11712); test: qHTS Assay for Inhibitors and Substrates of Cytochrome P450 2C9 (AID 883); conditions: recombinant CYP2C9, luciferin-H luminescence, 60 min; series mostly up to 57.1 µM; also: nearly all actives have a fitted effect of over 60% in size
Method in brief: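 CYP2C9 deoxyluciferin hydroxylation, 37C, 60 min with NADPH regeneration; 10nM enzyme, 100uM Luciferin-H (KM). Glo detection reagent stopped reaction; luminescence normalized to sulphaphenazole (57uM) full inhibition.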

[18] = qHTS Assay for Identification of Small Molecule Agonists for Hypoxia Response Element Signaling Pathway (AID 914; active = well fitted activation curve with a large enough effect in the signal ratio, with a control signal flat, not every such curve was filed as active; the % refers to the signal ratio; also: potency is read from the fitted curve at half-maximal effect); conditions: ME-180 (cervical carcinoma) HRE-bla reporter, beta-lactamase ratio, CoCl2, 17 h; activation: active compounds read high
Method in brief: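 HRE-bla ME-180 cells with beta-lactamase reporter under hypoxia response element, compounds with EC50 CoCl2 for 17 hours at 37 C. CCF4 substrate, 460nm/530nm emission ratio gave %Activity; AC50 from titration series.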

[19] = molecular target: Cytochrome P450 2C19 (Homo sapiens) (UniProt P33261); test: qHTS Assay for Inhibitors and Substrates of Cytochrome P450 2C19 (AID 899); conditions: recombinant CYP2C19, luciferin-H EGE luminescence; series mostly up to 57.1 µM; also: potency is read from the fitted curve at half-maximal effect; nearly all actives have a fitted effect of over 60% in size
Cytochrome P450 2C19 (Homo sapiens), sequence (P33261 whole entry, looked up): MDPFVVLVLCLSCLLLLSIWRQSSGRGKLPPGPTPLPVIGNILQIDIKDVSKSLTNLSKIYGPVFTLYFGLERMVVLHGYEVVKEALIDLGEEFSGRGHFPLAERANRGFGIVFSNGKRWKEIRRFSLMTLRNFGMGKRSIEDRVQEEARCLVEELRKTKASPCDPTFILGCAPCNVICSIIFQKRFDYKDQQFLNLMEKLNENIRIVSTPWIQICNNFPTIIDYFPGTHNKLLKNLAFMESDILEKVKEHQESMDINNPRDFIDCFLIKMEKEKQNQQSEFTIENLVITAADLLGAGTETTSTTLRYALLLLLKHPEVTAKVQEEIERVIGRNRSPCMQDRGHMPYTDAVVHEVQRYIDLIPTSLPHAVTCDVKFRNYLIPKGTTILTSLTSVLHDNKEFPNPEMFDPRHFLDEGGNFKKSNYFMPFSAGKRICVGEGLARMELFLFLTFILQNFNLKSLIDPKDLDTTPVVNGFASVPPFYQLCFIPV
Method in brief: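 In 50mM KPO4, the reaction held 5nM enzyme and KM-level (10uM) Luciferin-H EGE; it ran 60 min at 37C after NADPH regeneration and a 10 min compound preincubation. Luminescence values were scaled to 57uM ketoconazole as complete inhibition.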

SMILES	Potency [1] [µM]	activity change, negative = inhibition [2] [%]	activity change, negative = inhibition [3]	Potency [4] [µM]	Potency [5] [µM]	Potency [6]	Potency [7]	Potency [8]	Potency [9]	Potency [10]	Potency [11]	outcome [12]	Potency [13]	activity, negative = inhibition [14]	Potency [15]	Potency [16]	Potency [17]	Potency [18]	Potency [19]
COc1ccc(-c2nc3cnc(N(C)C)nc3n(CCC#N)c2=O)cc1	> 11.4	-7.19	-5.15%	> 9.22	> 46	inactive	inactive	inactive	inactive	inactive	inactive	inactive	–	–	–	–	–	–	–
Cc1cccc(CNc2ncncc2-c2cccnc2)c1	> 11.4	–	12%	> 46	> 46	inactive	inactive	inactive	inactive	inactive	inactive	inactive	0.794 µM (active)	10.4%	0.631 µM (active)	inactive	–	–	–
N#Cc1cccc(-c2nc3cnc(N4CCOCC4)nc3n(Cc3ccc(F)cc3)c2=O)c1	> 11.4	-7.31	27.2%	> 9.22	> 46	inactive	inactive	inactive	inactive	inactive	inactive	inactive	–	13.2%	–	–	inactive	–	–
CN(C)c1ncc2nc(-c3cc(F)cc(F)c3)c(=O)n(C)c2n1	> 11.4	13.4	2.93%	> 9.22	> 46	inactive	inactive	inactive	inactive	inactive	inactive	inactive	–	–	–	–	–	–	–
COc1ccc(-c2nc3cnc(N(C)C)nc3n(C3CC3)c2=O)cc1	> 11.4	-0.159	–	> 9.22	> 46	inactive	inactive	inactive	inactive	inactive	inactive	inactive	–	24.2%	–	–	–	–	–
COCCn1c(=O)c(CCc2ccccc2)nc2cnc(Nc3ccccc3)nc21	> 11.4	16.9	10.5%	> 9.22	> 46	inactive	–	inactive	inactive	inactive	inactive	inactive	–	–	–	–	–	–	–
COc1ccc(-n2c(=O)c(-c3ccc(F)c(F)c3)nc3cncnc32)cc1	> 11.4	-1.43	1.94%	> 9.22	> 46	inactive	inactive	inactive	inactive	inactive	inactive	inactive	–	-16.2%	–	inactive	–	–	–
CCNc1ncc2nc(-c3ccc(F)cc3)c(=O)n(CCc3ccccc3)c2n1	> 11.4	12.6	-12.8%	> 9.22	> 46	inactive	–	inactive	inactive	inactive	inactive	inactive	–	–	–	–	–	0.398 µM (active)	–
Cc1noc(C)c1-c1nccc(N(C)Cc2ccco2)n1	> 11.4	6.47	-3.01%	> 46	> 46	inactive	inactive	inactive	inactive	inactive	inactive	inactive	–	3.88%	–	inactive	–	–	–
COc1cccc(-c2ccc3ncnc(N(C)C)c3c2)c1	> 11.4	–	27.5%	> 46	> 46	inactive	inactive	4.47 µM (active)	3.16 µM (active)	2.51 µM (active)	inactive	inactive	0.794 µM (active)	-13.9%	7.94 µM (active)	inactive	–	–	3.16 µM (active)
c1ccc(CNc2ncnc3ccc(-c4ccc5c(c4)OCO5)cc23)cc1	> 11.4	–	-4.08%	> 46	> 46	inactive	–	0.158 µM (active)	0.178 µM (active)	0.0355 µM (active)	inactive	inactive	0.2 µM (active)	-5.81%	2 µM (active)	inactive	–	–	3.16 µM (active)
COc1cccc(Nc2ncc3nc(CCc4ccccc4)c(=O)n(Cc4cccs4)c3n2)c1	> 11.4	–	–	> 9.22	> 46	inactive	inactive	inactive	inactive	inactive	inactive	inactive	3.16 µM (active)	-28.9%	–	inactive	–	–	–
COc1ccc(-c2nc3cnc(N4CCOCC4)nc3n(CCc3ccccc3)c2=O)cc1	> 11.4	–	119% [activator] (active)	> 9.22	> 46	inactive	inactive	inactive	inactive	inactive	–	inactive	10 µM (active)	92.5% [activator] (active)	–	–	–	1.26 µM (active)	–
